This is part of a sample that, as a whole, favours compounds with a hit. Of some 83,000 tested, about 20% had one in any assay.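 Testing used 96-well plates and a 48-hour single-concentration exposure. Example: -40 means 40% of the starting cells died.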 Values without a mark were called inactive. Active and inactive are the calls of the source. The calls were made as follows: active = growth percent below 10; inactive = the rest.
Tests used:
Experiment in all cases: NCI-60 one-dose screen, 48 h (100 = growth as untreated, 0 = no growth, -100 = all killed)
Conditions in all cases: 10 µM
[1] = tested on: NCI-H23 lung
[2] = tested on: NCI-H226 lung
[3] = tested on: NCI-H322M lung
[4] = tested on: HOP-62 NSCLC
[5] = tested on: NCI-H460 lung
[6] = tested on: HOP-92 NSCLC
[7] = tested on: NCI-H522 lung
[8] = tested on: A549/ATCC NSCLC
[9] = tested on: 786-0 renal
[10] = tested on: COLO 205 colon
[11] = tested on: DU-145 prostate
[12] = tested on: K-562 leukemia
[13] = tested on: MALME-3M melanoma
[14] = tested on: MDA-MB-231 breast
[15] = tested on: RXF 393 renal
[16] = tested on: SF-268 CNS
[17] = tested on: SF-295 CNS
[18] = tested on: SF-539 CNS
[19] = tested on: UACC-257 melanoma
[20] = tested on: M14 melanoma

Structure (SMILES) | growth [1] | growth [2] | growth [3] | growth [4] | growth [5] | growth [6] | growth [7] | growth [8] | growth [9] | growth [10] | growth [11] | growth [12] | growth [13] | growth [14] | growth [15] | growth [16] | growth [17] | growth [18] | growth [19] | growth [20]
Cc1nc2sccn2c1-c1csc(Nc2cccc(Cl)c2C)n1 | 52.1% | 57.3% | 81% | 79.3% | 61.2% | 16.3% | 41.8% | 37.5% | 63.3% | 69.7% | 78.7% | 16% | 58.9% | 65.4% | 67.8% | 80.1% | 37.8% | 63.8% | 34% | 50.8%
COC(=O)c1c(C)nc(Nc2nc3ccccc3s2)nc1-c1ccc(Cl)cc1Cl | 103% | 102% | 106% | 97% | 106% | 107% | 96.1% | 107% | 104% | 110% | 113% | 91.2% | 97.1% | 99.1% | 107% | 101% | 93.3% | 103% | 111% | 101%
COc1cccc2c1O/C(=C\c1ncc([N+](=O)[O-])n1C)C2=O | -20.4% (active) | -16.4% (active) | 23.9% | -28.5% (active) | -34.1% (active) | -36.8% (active) | -56.8% (active) | -23.8% (active) | -28.7% (active) | -57.8% (active) | -11.9% (active) | 0.449% (active) | -53% (active) | -19.6% (active) | -66.2% (active) | -31.3% (active) | -10.4% (active) | -53% (active) | -50.5% (active) | -61.8% (active)
NC(=O)C1CCCN(Cc2c[nH]c3ccccc23)C1 (stereo not given) | 95.8% | 84.5% | 98.5% | 91.1% | 106% | 96.2% | 84.6% | 96.4% | 105% | 104% | 106% | 97.3% | 99.7% | 99.8% | 95.2% | 96% | 92.7% | 92.9% | 96.5% | 99%
C[n+]1c(/C=C/c2c[nH]c3ccccc23)ccc2ccccc21 | 71.5% | 62.3% | 69.8% | 75.4% | 34.5% | 37.9% | 53.4% | 46.6% | 82.9% | 45.8% | 60.9% | 23.3% | 68.6% | 68.8% | 84% | 72.6% | 47.5% | 87% | 76.8% | 75.2%
CC(Oc1ccc(Cl)cc1)c1ccccc1 (stereo not given) | 102% | 93% | 87.1% | 98.3% | 104% | 95% | 103% | 102% | 98.5% | 105% | 107% | 101% | 80.1% | 105% | 103% | 104% | 96% | 102% | 98.9% | 101%
C#CCn1c(-c2cccc(OCCCCl)c2)nc2c1c(=O)n(C)c(=O)n2C | 79.5% | 62.5% | 92.1% | 81.4% | 93.5% | 49.9% | 52% | 92% | 86.5% | 96.8% | 65.5% | 12.7% | 84.4% | 75.2% | 104% | 67.1% | 87.3% | 86% | 104% | 52.8%
O=C(OCc1ncc(-c2ccc(C(F)(F)F)cc2)c(NC2CCCCCC2)n1)c1c(F)c(F)c(F)c(F)c1F | 63.1% | 77.7% | 87.6% | 83.5% | 63.5% | 6.29% (active) | 38.4% | 48.9% | 74.3% | 59.2% | 77.2% | 31.9% | -14.4% (active) | 81.4% | 64.3% | 72.5% | 24.5% | 96.3% | 34.9% | 43.7%
CCCCCC(CCC)COC(=O)c1ccc(OC)cc1 (stereo not given) | 97.4% | 88.6% | 101% | 92.3% | 111% | 93.7% | 90.7% | 80.9% | 101% | 105% | 109% | 105% | 97.4% | 109% | 115% | 106% | 102% | 96.9% | 90.8% | 101%
COc1cc(-c2nc3ccc(C)cc3[nH]2)ccc1OCC(=O)N=Nc1c(O)[nH]c2ccccc12 | -17.5% (active) | 112% | -33.9% (active) | -49.4% (active) | -70.5% (active) | -12.7% (active) | -63.5% (active) | 8.54% (active) | -93.5% (active) | -37.8% (active) | 2.84% (active) | -62.9% (active) | -68.8% (active) | -81.2% (active) | -9.89% (active) | -35.6% (active) | -52.8% (active) | -88.5% (active) | 13.8% | -72.8% (active)
CCC(O)c1ccc(Br)cc1NC(=O)c1cccc(Cl)c1 (stereo not given) | 28% | -1.35% (active) | 29.4% | 28% | 3.22% (active) | 48.6% | 24.2% | 4.24% (active) | 18.1% | 93.9% | 27.9% | 8.78% (active) | -3.37% (active) | -1.69% (active) | 16.3% | 18.7% | 9.43% (active) | 2.67% (active) | 7.67% (active) | 0.116% (active)
O=C(c1ccccc1)C(Nc1ccccc1)c1ccccc1 (stereo not given) | 84.5% | 82.7% | 85.4% | 83.5% | 98.1% | 78.6% | 67.7% | 87.4% | 97.3% | 98.7% | 100% | 90.5% | 90% | 89.7% | 103% | 93.1% | 90.7% | 96.7% | 93.4% | 97.5%
CN1CCN(c2nc(-c3cccnc3)nc3sc4c(c23)CCCCCC4)CC1 | 93.7% | 93.1% | 99.3% | 85.5% | 98% | -2.98% (active) | 103% | 91.2% | 92.8% | 102% | 98.9% | 13.6% | 106% | 78.9% | 79.4% | 80.3% | 75.6% | 93.3% | 102% | 101%
CCOc1ccc2c(c1)CC[C@@H]1[C@@H]2CC[C@]2(C)[C@@H](O)[C@@H](O)C[C@@H]12 | 106% | 85.7% | 91.4% | 114% | 100% | 122% | 119% | 80.3% | 101% | 112% | 108% | 91.8% | 91.4% | 109% | 95.9% | 103% | 100% | 103% | 95.4% | 108%
O=[N+]([O-])c1ccc(-c2nc(Cl)c3c(n2)CCCC3)o1 | 88.5% | 63.6% | 102% | 64% | 34% | 85.2% | -41.3% (active) | 83% | 107% | 68.5% | 31.4% | 73.2% | 41.4% | 109% | 93.8% | 88.5% | 115% | 94.6% | 82.5% | 71.3%

Source: PubChem BioAssay (NCI)
